Assay outcomes (PubChem BioAssay)
This is a sample that favours compounds with a hit; in the whole collection about 2.5% have one here.
Measles CPE: protection of cells from measles virus. Measles virus-infected cells, CPE protection, absorbance. protection (pct of control), % at 4 µM. actives 1.5% (n = 140,000); in the data active means protection mostly above about 24%, no sharp cut-off; inactive means mostly below about 26%
sEH inh: soluble epoxide hydrolase (human) inhibition; recombinant human sEH enzymatic activity assay; inhibition, % at 2 µM; actives 0.34% (n = 91,000); in the data active means inhibition above about 80%
Target sequence (P34913 whole entry, looked up): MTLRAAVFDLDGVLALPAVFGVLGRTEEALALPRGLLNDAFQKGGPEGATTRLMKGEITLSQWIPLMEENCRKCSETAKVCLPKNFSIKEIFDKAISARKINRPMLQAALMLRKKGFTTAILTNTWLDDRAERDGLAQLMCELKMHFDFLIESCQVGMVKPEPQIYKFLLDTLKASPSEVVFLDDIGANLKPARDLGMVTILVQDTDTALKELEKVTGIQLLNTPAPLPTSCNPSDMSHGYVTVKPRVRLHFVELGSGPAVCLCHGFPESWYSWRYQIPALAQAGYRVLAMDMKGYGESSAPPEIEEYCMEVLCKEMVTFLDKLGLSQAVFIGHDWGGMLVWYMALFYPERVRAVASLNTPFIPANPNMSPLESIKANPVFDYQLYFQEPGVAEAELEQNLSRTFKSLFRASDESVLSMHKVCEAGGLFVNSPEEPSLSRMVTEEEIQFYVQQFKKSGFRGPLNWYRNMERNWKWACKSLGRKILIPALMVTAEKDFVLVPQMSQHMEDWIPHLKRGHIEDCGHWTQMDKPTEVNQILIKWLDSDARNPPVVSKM
MRP1 act: activators of MRP-1; actives 0.61% (n = 140,000); AID 799; H69AR cells + doxorubicin, viability rescue, CellTiter-Glo; viability increase, % at 10 µM;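 active means viability gain under doxorubicin at or above a set limit, the compound median plus 3 SD, cut at about 4.7% in these data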;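 further: MRP-1 overexpressing cells given doxorubicin 25 µM after compound pretreatment; 18-22 h compound pretreatment then 72 h with doxorubicin before readout; 0% = doxorubicin-only wells and 100% = vehicle-treated cells without doxorubicin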
MRP resist rev: compounds reversing MRP-mediated drug resistance | differential viability (reversal), % at 10 µM | AID 602 | H69AR cells + 2 uM doxorubicin, CellTiter-Glo, 72 h | actives 0.04% (n = 85,000);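 active means viability drop by adding the cancer drug above about 55%, with treated viability meeting a 40% cutoff, limit read from the data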;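 further: viability without doxorubicin minus viability with 2 µM doxorubicin for each compound; larger differential means the compound sensitizes cells more to doxorubicin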
sEH act: soluble epoxide hydrolase (human) activation; P34913; purified human sEH enzymatic activity, activator screen; activation, % at 2 µM; actives 0.04% (n = 91,000); AID 717; in the data active means activation above about 37%
sdo1 growth: compounds rescuing growth of sdo1-depleted yeast, bone marrow failure model; AID 817; S. cerevisiae sdo1-depleted JHY4D growth rescue, OD600 30 h; hits give high values; pdr5 snq2 efflux-pump mutant strain; z-score at 10 µM; actives 0.21% (n = 140,000);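 active means z-score above 3 at both the 24 hr and the 30 hr optical density reads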;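 further: z-score against mean and SD of all compound wells on the same plate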
* marks the source's active call; other numbers are inactive results; · = no result shown.

SMILES	Measles CPE	sEH inh	MRP1 act	MRP resist rev	sEH act	sdo1 growth
O=C(Nc1nc(-c2cccc([N+](=O)[O-])c2)cs1)C(c1ccccc1)c1ccccc1	22	1	8.9*	·	2	-1.4
CCCC(=O)N1CCN(c2ccc(NC(=O)c3cc4ccccc4o3)cc2)CC1	60*	-3	-1	28	7	-0.51
C=CCOc1ccc(CNc2nn[nH]n2)cc1OC	41	-2	-2	·	3	0.46
Clc1c(-c2nnc3n2CCCCC3)sc2ccccc12	3	·	-2	9	·	-1.3
COc1cc(/C=N\NC(=O)CNC(=O)C2COc3ccccc3O2)ccc1O (stereo not given)	30*	·	1	·	·	1.3
Cc1cc(C)nc(N/C(=N\S(=O)(=O)Cc2ccccc2)Nc2ccccc2Br)n1	21	·	-1	·	·	-0.17
CCOC(=O)CNC(=O)C(NC(=O)C1CCC(C)CC1)C(C)CC (stereo not given)	1	·	0	8	·	-0.26
Cc1sc2nc(C3CC3)nc(SCC(=O)N3c4ccccc4CC3C)c2c1C (stereo not given)	64*	-2	-3	·	1	-0.86
S=C(NCc1ccco1)N/N=C/c1ccccc1Cl	13	·	-2	·	·	-0.14
O=C(Nc1ccn(Cc2c(F)c(F)cc(F)c2F)n1)c1ccc(COc2cc(Cl)ccc2Cl)o1	7	6	3	·	-5	0.05
C/C(=N\NC(=O)CCc1c[nH]c2ccccc12)c1cccc([N+](=O)[O-])c1	16	·	7.9*	·	·	-0.39
COc1ccccc1NC(=O)CNc1ccc(F)c(Cl)c1	19	·	-4	·	·	-1.2
O=C(C1=C(Nc2ccccc2)c2ccccc2S(=O)(=O)N1)c1ccccc1	26*	·	-1	·	·	-0.66
COC(=O)[C@@]1(Cc2ccccc2)[C@@H]2C(=CC(=O)[C@H]2CC(=O)C(=O)N(C)C)CN1C(=O)c1ccccc1	82*	·	-5	·	·	-0.78
CC(C)c1[nH]nc2c1C(c1cccnc1)C(C#N)=C(N)O2 (stereo not given)	44*	-8	0	5	7	0.82
CCOC(=O)C(NCc1ccc2c(c1)OCO2)(NC(=O)c1ccccc1)C(F)(F)F (stereo not given)	2	2	-5	-15	1	-0.58
CCN(CC)C(=O)NC1CC(=O)N(c2ccc(OC)cc2)C1 (stereo not given)	16	·	0	·	·	0.52
CC(C)CNC(=O)c1coc(=O)c(Br)c1	10	-7	-6	-1	6	0.58
CC(NC(=O)COc1ccc(-c2nnco2)cc1)c1ccc(Cl)cc1Cl (stereo not given)	15	·	1	·	·	-0.33
COC(=O)C1CCN(C(=O)COC(=O)CCc2nc3ccccc3c(=O)[nH]2)CC1	3	·	1	·	·	0.7
C/C(=N\NC(=O)c1ccccc1C)c1cccc([N+](=O)[O-])c1	9	1	0	·	1	-0.14
O=C(NC1CCCCCC1)c1cccc(COCC(F)(F)F)c1	36*	62	-1	8	-61	0.61
CCN(CC)S(=O)(=O)c1cccc(C(=O)Nc2ccccc2C(=O)N2CCOCC2)c1	47*	·	-1	11	·	1.1
Cc1cc2ncn(/N=C/c3ccc([N+](=O)[O-])o3)c2cc1C	7	-10	-6	·	7	-1.7
CCOC(=O)c1c(-c2ccc(OC)cc2)csc1NC(=O)CSc1ncnc2sccc12	43*	·	-1	·	·	1.2
SMILES	Measles CPE	sEH inh	MRP1 act	MRP resist rev	sEH act	sdo1 growth
CCOC(=O)/C=C/C(=O)OCC(=O)Nc1ccc(OC)c(Cl)c1	22	·	-1	·	·	-1.8
COC(=O)CCc1c(C)[nH]c(C(=O)OCc2ccccc2)c1C	9	0	5.1*	-4	5	0.09
O=C(Nc1ccn(Cc2ccccc2F)n1)c1ccc(COc2cc(Cl)ccc2Cl)o1	4	7	7.0*	·	-6	-1.7
CCCNC(=O)[C@H](Cc1c[nH]c2ccccc12)NC(=O)c1ccccc1Cl	32*	·	-2	·	·	0.1
CCN1C=CC(=C2C(=O)c3ccccc3C2=O)C=C1	40*	-18	-3	-14	20	0.56
Cc1cccc(Nc2nnc(SCC(=O)Nc3cccc(S(=O)(=O)N4CCCCC4)c3)s2)c1	16	·	-1	·	·	0.8
CC(C)Cn1c2c(c(O)c(C(=O)Nc3nccs3)c1=O)CCCC2	9	·	5.7*	-13	·	-0.86
CCn1cc([N+](=O)[O-])c(C(=O)N2N=C(c3ccc(O)c(OC)c3)CC2c2ccccc2O)n1 (stereo not given)	5	·	-2	·	·	0.92
COc1cc(-c2nnc(COc3ccc4ccccc4c3)o2)cc(OC)c1OC	26	-2	-2	-17	2	-0.58
Oc1ccc(/C=N/NC(=S)NCc2ccco2)cc1	41*	-2	0	·	2	-0.72
O=C(CSc1nc2ccccc2c(=O)[nH]1)N1CCN(S(=O)(=O)c2ccccc2)CC1	8	·	-1	10	·	-0.58
Cc1ccc(S(=O)(=O)c2cc3ccccc3oc2=Nc2ccc3c(c2)OCCO3)cc1	7	·	-3	·	·	0.35
Cc1cc(C)nc(Nc2n[nH]c(-c3ccc(N)cc3)n2)n1	26*	0	-2	3	1	0.73
CCN(CC)c1cc2nc(C)n(Cc3ccccc3)c(=O)c2cc1NC(=O)C1CC1	5	-2	4.8*	-6	5	-0.03
COC(=O)CNC(=O)c1c(-c2c(Cl)cccc2Cl)noc1C	41*	-1	-3	-9	3	1.3
Cc1sc(N/N=C/c2cccnc2)nc1-c1ccccc1	83*	0	-2	·	1	-1.7
CCN(CCNC(=O)c1cc(C)nn1-c1ccccc1)c1ccccc1	5	·	0	4	·	-0.42
CC1CCCCC1NS(=O)(=O)c1ccc(S(=O)(=O)NCc2ccncc2)cc1 (stereo not given)	39*	-5	-2	-3	2	0.71
CCN(CC)C(=O)CC(c1ccc(F)cc1)c1ccc(OC(C)C)cc1 (stereo not given)	6	·	1	·	·	-0.03
CCCCCCC1CC(CSc2ncn[nH]2)OC1=O (stereo not given)	8	·	7.2*	1	·	0.68
Cc1cc(NC(=O)CSc2ccc(-c3nc4cc(C)c(C)cc4[nH]3)cn2)no1	6	77	-3	-12	-76	0.11
Nc1nc(Nc2ccc(Cl)cc2)n[nH]1	39*	0	2	·	2	0.37
O=C(NCc1ccc(F)cc1)C(=O)NCC1OCCN1C(=O)c1cccs1 (stereo not given)	10	·	5.3*	·	·	0.32
Cc1cc(N2C(=O)C3C4C=CC(C4)C3C2=O)ccc1Br (stereo not given)	10	-3	-2	·	5	-0.32
O=C(Nc1cnn(Cc2ccccc2)c1)NC12CC3CC(CC(C3)C1)C2	23*	92*	-2	·	-92	0.25
CCCc1cc(-c2nc(-c3ccc(Br)cc3)cs2)ccn1	9	·	5.0*	·	·	-1.3
Cc1ccc(N(C)C(=O)N2CCN(S(=O)(=O)c3c(C)cc(C)cc3C)CC2)cc1	21	5	0	-15	-3	2.8
O=C(Nc1cccn(Cc2c(Cl)cccc2Cl)c1=O)c1ccccc1Cl	48*	-5	2	·	2	-0.79
CC(=O)Nc1cccc(NC(=O)C2CCCN2C(=O)Nc2ccccc2C)c1 (stereo not given)	3	1	-2	10	0	0.08
